Reference: PubChem BioAssay (EPA / NIEHS)
Calls of active or inactive are those of the source. The calls were made as follows: active = hit-call score of the fitted dose curve at least 0.9, where 1 is the maximum; inactive = score below 0.9.

Read-out: Cytochrome P450 (CYP1A1), CYP1A1 (gene 1543)
Experiment: LTEA_HepaRG_CYP1A1: Life Technologies and Expression Analysis (LTEA) Assay for Cytochrome P450 (CYP1A1) using HepaRG (AID 2283454)
Settings: mRNA level, 48 h; actives raise or lower the signal
Method: LTEA_HepaRG is a cell based, multiplexed-readout assay that uses HepaRG, a human liver cell line, with measurements taken at 48 hours after chemical dosing on a 96-well plate.LTEA_HepaRG_CYP1A1 is one of 102 assay component(s) measured in the LTEA HepaRG cell culture assay. It is a marker of NR mediated metabolism.Data from the assay component LTEA_HepaRG_CYP1A1 was analyzed into 1 endpoint. This assay endpoint, LTEA_HepaRG_CYP1A1, was analyzed with bidirectional fitting relative to DMSO as the negative control and baseline of activity. Using a type of inducible reporter, measures of mRNA induction for gain or loss-of-signal activity can be used to understand regulation of transcription factor activity. To generalize the intended target to other relatable targets, this assay endpoint is annotated to the cyp intended target family, where the subfamily is xenobiotic metabolism.
A total of 1060 chemcials from the ToxCast library were tested in eight-point concentration-response experiments. Cell culture and cytotoxicity assays were conducted at Thermo Fisher Scientific's Custom Services facility (Madison, WI). A single lot of human HepaRG cells (Thermo Fisher Scientific, Frederick, MD) was used for the cell culture experiments. 96-well format collagen type I coated plates of human HepaRG cells were prepared using established methods. Briefly, cryopreserved HepaRG cells were thawed, plated at a density of approximately 100,000 cells/well in HepaRG Thaw, Plate, and General Purpose media (HPRG770, Thermo Fisher Scientific), and incubated for 48 hours. 0.5% DMSO was selected as vehicle control to balance the requisite need of DMSO in HepaRG cultures to maintain differentiation (for example, baseline metabolism, proportions of hepatocytes vs. cholangiocytes), while enabling further hepatic receptor pathway activation (for example, PXR and CAR) in response to chemical exposure. 48 hours after plating, the culture medium was replaced with HepaRG Serum-Free Incudtion Media. Cells were exposed to each test chemical in duplicate and maintained in CO2 incubators for another 48 hours. Chemical plates were thawed to room temperature and 200x concentrations of treatment groups were prepared. 8-point conentration-reponse curves were made with the highest exposure at 100 uM, followed by half-log dilutions, all in 0.5% DMSO. Each test plate contained variouse controls, induction positive controls (1mM phenobarbital), cytotoxicity positive controls ([…] aflatoxin B1), vehicle controls (0.5% DMSO), and total lysis controls (0.5% DMSO). Cell morphology images were taken using an Essen IncuCyte FLR automated microscope, with six 96-well plates imaged in about 24 minutes. Images were captured and exported and JPEG files. Spent culture media was transfered to black-well plates for the LDH assay, and remaining media was sorted at -80 C for later use. Cells were treated with RLT buffer and frozen until shipped for gene expression analysis. Total RNA was isolated from the cell suspension in 75 uL of Buffer RLT (Qiagen, Germantown, MD 20874) by Quintiles/Expression Analysis (Durham, NC) using a custom isolation procedure. Total RNA from each plate well was transferred to a preamplification plate. Fluidigm's 96.96 Dynamic ArrayTM (Fluidigm, Amsterdam, the Netherlands) technology was used for gene expression analyses by quantitative reverse transcription polymerase chain reaction (qRT-PCR, performed by Quintiles/Expression Analysis, Durham, NC)89. Standard TaqManTM Assays (Applied Biosystems/ThermoFisher Scientific, Foster City, CA) were used to assess the expression of 93 genes selected based on their selectivity and sensitivity to important hepatic receptors known to be modulated by environmental chemicals; importance in human hepatocyte functionality; and hepatotoxicity. […]

SMILES	AC50	outcome
Cc1cc2c(cc1C(F)(F)F)N(C(=O)Nc1ccc(Oc3cccnc3C)nc1)CC2	3.67 µM (active)	–
COc1cc(C(=O)NC2CCN(C)CC2)ccc1Nc1ncc2c(n1)N(C1CCCC1)CC(F)(F)C(=O)N2C	2.11 µM (active)	–
CN(C[C@@H](CC[N+]12CCC(C3CCCCC3)(CC1)CC2)c1ccc(Cl)c(Cl)c1)C(=O)c1cc(C(F)(F)F)cc(C(F)(F)F)c1	14.9 µM (active)	–
C[C@]12CC[C@@H]3c4ccc(O)cc4CC[C@H]3[C@@H]1CC[C@H]2O	18.5 µM (active)	–
Cc1occc1C(=O)Nc1ccc(C(=O)N2CCC(F)(F)/C(=C\C(=O)N3CCC(N4CCCCC4)CC3)c3ccccc32)cc1	16.8 µM (active)	–
OCCO	–	inactive
c1ccc2n[nH]nc2c1	–	inactive
Cc1ncc(CO)c(CO)c1O	65.3 µM (active)	–
Cc1ccc2oc(CN(Cc3ccccc3)C(=O)Nc3c(F)cc(F)cc3F)c(-c3ccc(Cl)cc3)c2c1	22 µM (active)	–
CCOC(=O)O[C@H](C)OC(=O)c1ccc2c(c1)cc(C(=O)NC1CCN(C(C)C)CC1)n2Cc1cc(-c2ccc(Cl)s2)on1	65.2 µM (active)	–
CC(C)(c1cc(Br)c(O)c(Br)c1)c1cc(Br)c(O)c(Br)c1	–	inactive
COc1cccc([C@H](O)C2CCN(CCc3ccc(F)cc3)CC2)c1OC	54.5 µM (active)	–
CN(C)c1ccc(C(=C2C=CC(=[N+](C)C)C=C2)c2ccc(N(C)C)cc2)cc1	7.18 µM (active)	–
O=C(OCCCCCCOC(=O)c1ccccc1)c1ccccc1	–	inactive
O=C1O[C@H]([C@@H](O)CO)C(O)=C1O	61.8 µM (active)	–
c1ccc2ccccc2c1	–	inactive
CCCCCc1ccc(N)cc1	28.8 µM (active)	–
CC[C@H](NC(=O)c1cc(F)ccc1NS(=O)(=O)c1cccc2cccnc12)c1ccccc1	47.1 µM (active)	–
Clc1ccccc1C(c1ccccc1)(c1ccccc1)n1ccnc1	9.17 µM (active)	–
O=c1c(-c2ccc(O)cc2)coc2cc(O)cc(O)c12	–	inactive

SMILES	AC50	outcome
CCN(Cc1cccnc1)C(=O)c1cccc(Cl)c1[C@]1(C)C(=O)N(Cc2ccc(OC)cc2OC)c2ccc(Cl)cc21	–	inactive
CC1=CC(=O)/C(=C(/C)O)C(=O)O1	–	inactive
CC(O)CC(C)(C)O (stereo not given)	–	inactive
CCN(CC)C(=O)c1cc(S(=O)(=O)Cc2ccccc2)c(N2CCC(c3ccccc3)CC2)cc1N(CC)CCN(C)C	7.21 µM (active)	–
Oc1ccc2ccccc2c1	66.8 µM (active)	–
CN(C)C(=O)C1(N2CCCCC2)CCN(CC[C@@]2(c3ccc(Cl)c(Cl)c3)CN(C(=O)c3ccccc3)CCO2)CC1	24.7 µM (active)	–
O=C1CCC(C2CCCCC2)CC1	50 µM (active)	–
CC[C@@H]1C[C@H](N(Cc2cc(C(F)(F)F)cc(C(F)(F)F)c2)C(C)=O)c2cc(C(F)(F)F)ccc2N1C(=O)OC(C)C	16.7 µM (active)	–
CCN(Cc1cccc(S(=O)(=O)O)c1)c1ccc(C(=C2C=CC(=[N+](CC)Cc3cccc(S(=O)(=O)O)c3)C=C2)c2ccccc2S(=O)(=O)[O-])cc1	32.2 µM (active)	–
O=C(O)Cc1cc(I)c(Oc2ccc(O)c(I)c2)c(I)c1	–	inactive
O=c1ccc2ccccc2o1	–	inactive
O=C(O)c1ccccc1C(=O)OCc1ccccc1	21.4 µM (active)	–
O=C=NCCCCCCN=C=O	80.1 µM (active)	–
CC1(C)NC(=O)N(c2ccc([N+](=O)[O-])c(C(F)(F)F)c2)C1=O	–	inactive
Cc1ccc(C(C)C)cc1	74.9 µM (active)	–
CCCCCCCCCCCCO	–	inactive
O=C(O)c1ccccc1-n1cc(C(=O)O)c(=O)c2cc(Nc3c(F)cc(F)cc3Cl)c(Cl)cc21	20.5 µM (active)	–
CC(C)(O)c1ccc(CNC(=O)c2cccnc2Oc2ccc3nonc3c2)cc1	34.7 µM (active)	–
CCCCCCCCCCCC[N+](C)(C)C	67.8 µM (active)	–
c1ccc(C[n+]2cccc3ccccc32)cc1	36.8 µM (active)	–
